Experimental data: PubChem BioAssay (NCATS)
Inconclusive results are not listed. The source made the active and inactive calls. The call rests on the fitted dose curve; in most records, active means well fitted curve in the direction sought with a large enough effect; inconclusive means small, poorly fitted or top-dose-only effect, or another doubt; inactive means no such curve, though single readings can be large; an effect the other way counts as inactive or inconclusive.

Columns and labels:
[1] = HPAF-II 24hr Apoptosis Induction qHTS against the NCATS CANVASS Library (AID 1347356)
In short: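 Apoptosis induction in HPAF-II pancreatic cancer cells is measured as caspase-3/7 luminescence after a 24-hour exposure to compounds.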

[2] = HEK293 18hr Apoptosis Induction qHTS against the NCATS CANVASS Library (AID 1347357)
In short: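 HEK293 cells (500 per well, DMEM with 10% FBS) were treated with natural products, incubated 18 hours at 37 degrees C, then caspase-3/7 activity was read by Caspase-Glo luminescence after 15 min at room temperature.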

[3] = HPAF-II 12hr Apoptosis Induction qHTS against the NCATS CANVASS Library (AID 1347358)
In short: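 Apoptosis in HPAF-II pancreatic cancer cells is scored as caspase 3/7 luminescence following a 12-hour exposure to an 11-point compound series.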

[4] = HEK293 24hr Apoptosis Induction qHTS against the NCATS CANVASS Library (AID 1347359)
In short: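 HEK293 cells, 500 per well, exposed to an 11-point compound series for 24 hours at 37 degrees C. Caspase 3/7 activity read by Caspase-Glo luminescence (DEVD substrate) after 15 min at room temperature.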

[5] = HPAF-II 18hr Apoptosis Induction qHTS against the NCATS CANVASS Library (AID 1347360)
In short: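 HPAF-II cells (500/well, DMEM + 10% FBS) were exposed to compounds for 18 hours at 37 degrees C. Caspase-3/7 activity was then read by Caspase-Glo 3/7 luminescence after 15 min at room temperature.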

[6] = HEK293 12hr Apoptosis Induction qHTS against the NCATS CANVASS Library (AID 1347361)
In short: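 Read-out: Caspase-Glo 3/7 luminescence (DEVD substrate), 15 min RT. Preceded by 12 h compound exposure of HEK293, 500 cells/well, 11-pt qHTS titration; doxorubicin titration as control.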

[7] = SDT Cancer Cell Toxicity qHTS against the NCATS CANVASS Library (AID 1347365); further: nearly all actives have a fitted effect of over 60% in size; further: potency means the concentration at half of the fitted maximal effect
In short: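 Dispense 500 SDT cells per well; pin-transfer compounds; incubate 72 hr at 37C, 5% CO2, 95% RH; add CellTiterGlo and read luminescence.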

[8] = G06 Cancer Cell Toxicity qHTS against the NCATS CANVASS Library (AID 1347368); further: nearly all actives have a fitted effect of over 60% in size; further: potency means the concentration at half of the fitted maximal effect
In short: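 Cytotoxicity toward canine glioma G06 cells is scored from cellular ATP via luminescence after 72 hr compound exposure at 500 cells/well.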

[9] = MCF7 Cancer Cell Toxicity qHTS against the NCATS CANVASS Library (AID 1347369); conditions: MCF7 viability, ATP luminescence (CellTiter-Glo), 72 h; further: potency means the concentration at half of the fitted maximal effect
In short: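 MCF7, 500 cells/well; cpds 11-pt qHTS; 72 hr, 37C/5% CO2; CellTiterGlo ATP luminescence.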

[10] = J3T Cancer Cell Toxicity qHTS against the NCATS CANVASS Library (AID 1347371); conditions: outcome: dose series up to 46.1 µM
In short: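 Viability of the J3T glioma line from dog is scored by ATP luminescence after a 72 hr incubation with natural products.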

[11] = target: Nuclear receptor subfamily 1 group I member 3 (Homo sapiens) (UniProt Q14994); assay: qHTS for Constitutive Androstane Receptor (CAR) Antagonist screened against the NCATS CANVASS Library (AID 1347372);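 further: cells stimulated with 50 nM CITCO agonist so inhibition reflects antagonism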
In short: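 HepG2 cells stably carrying hCAR and CYP2B6-2.2kb luciferase reporter, 2500 cells/well, compound with 50 nM CITCO agonist for 24hr at 37C. ONE-Glo luminescence measured CAR activity; CellTiter-Fluor read viability.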

[12] = U-118MG Cancer Cell Toxicity qHTS against the NCATS CANVASS Library (AID 1347351)
In short: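 Viability read-out: CellTiter-Glo luminescence after 72 h compound exposure at 37 °C/5% CO2. Cells plated at 1000/well, 4 h pre-incubation; 11-point titration. Bortezomib served as control.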

[13] = COV-362 Cancer Cell Toxicity qHTS against the NCATS CANVASS Library (AID 1347352)
In short: (§1)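 qHTS cytotoxicity: compounds tested in 11 concentrations on 1000 seeded cells per well over 72 h; bortezomib served as control; signal from CellTiter-Glo luminescence.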

[14] = A2780 Cisplatin Sensitive Ovarian Cancer Cell Toxicity qHTS against the NCATS CANVASS Library (AID 1347353); conditions: A2780 ovarian cancer viability, ATPLite luminescence, 72 h; at 46.1 µM (top of the series); further: nearly all actives have a fitted effect of over 60% in size
In short: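 Seventy-two-hour exposure of cisplatin-sensitive A2780 ovarian cells to an 11-concentration qHTS series; cytotoxicity is inferred from loss of ATPLite luminescence. Bortezomib titration served as positive control.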

[15] = UWB1.289-WTBRCA1 Cancer Cell Toxicity qHTS against the NCATS CANVASS Library (AID 1347354)
In short: as §1

[16] = target: Luciferin 4-monooxygenase (Photinus pyralis) (UniProt P08659); assay: Firefly luciferase counterscreen qHTS: Assay Interference Panel against the NCATS CANVASS Library (AID 1347363)
In short: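 Purified P. pyralis luciferase (0.04 ug/mL, 4x reagent) added to Tris-acetate buffer with 0.013 mM D-luciferin, 0.013 mM ATP and 13.3 mM Mg-acetate; compounds preincubated 15 min, then luminescence read after 5 min, RT.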

[17] = KB-8-5-11 Cancer Cell Toxicity qHTS against the NCATS CANVASS Library (AID 1347364); further: nearly all actives have a fitted effect of over 75% in size
In short: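 Natural products were titrated in 11 points onto KB-8-5-11 cells, 500 per well, and cytotoxicity was scored from CellTiter-Glo luminescence after 72 hr culture.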

[18] = KB-3-1 Cancer Cell Toxicity qHTS against the NCATS CANVASS Library (AID 1347366); conditions: KB-3-1 viability, CellTiter-Glo luminescence, 72 h; at 46.1 µM (top of the series); further: nearly all actives have a fitted effect of over 75% in size
In short: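 KB-3-1 cells (500 cells/well) in DMEM + 10% FBS were treated with compounds for 72 hr at 37C, 5% CO2. Viability was read as CellTiter-Glo luminescence after 10 minutes at room temperature.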

[19] = qHTS for ATAD5 Agonist screened against the NCATS CANVASS Library (AID 1347367);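 further: luciferase reporter driven by ATAD5 which rises upon DNA damage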
In short: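 HEK293T cells stably carrying an ATAD5-controlled luciferase reporter (2000 cells/well) attached for 5 hr, then received compounds in an 11-point series for 16hr at 37C. Luminescence was read after a 30 min room-temperature reagent step.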

[20] = qHTS for ATAD5 Antagonist screened against the NCATS CANVASS Library (AID 1347370);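 further: HEK293T cells carrying an ATAD5 luciferase reporter co-treated with 10 µM 5-fluorouridine; nearly all actives have a fitted effect of over 65% in size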
In short: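 HEK293T cells with a stably integrated ATAD5-controlled luciferase reporter were exposed to compounds (11-pt) alongside 10 uM 5-fluorouridine as ATAD5 stabilizer for 16hr at 37C. Viability was read by CellTiter-Fluor fluorescence, then ATAD5 by luminescence.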

Measured: Potency

Nuclear receptor subfamily 1 group I member 3 (Homo sapiens), sequence (Q14994 whole entry, looked up): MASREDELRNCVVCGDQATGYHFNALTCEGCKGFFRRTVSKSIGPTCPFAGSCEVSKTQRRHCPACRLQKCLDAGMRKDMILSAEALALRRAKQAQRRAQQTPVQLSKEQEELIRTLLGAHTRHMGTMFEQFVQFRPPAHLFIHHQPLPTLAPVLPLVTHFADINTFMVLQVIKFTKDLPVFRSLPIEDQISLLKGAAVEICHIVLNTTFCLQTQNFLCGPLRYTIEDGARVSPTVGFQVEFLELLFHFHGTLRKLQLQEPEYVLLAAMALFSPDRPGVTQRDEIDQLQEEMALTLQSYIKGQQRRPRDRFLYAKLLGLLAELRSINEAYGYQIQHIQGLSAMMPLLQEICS
Luciferin 4-monooxygenase (Photinus pyralis), sequence (P08659 whole entry, looked up): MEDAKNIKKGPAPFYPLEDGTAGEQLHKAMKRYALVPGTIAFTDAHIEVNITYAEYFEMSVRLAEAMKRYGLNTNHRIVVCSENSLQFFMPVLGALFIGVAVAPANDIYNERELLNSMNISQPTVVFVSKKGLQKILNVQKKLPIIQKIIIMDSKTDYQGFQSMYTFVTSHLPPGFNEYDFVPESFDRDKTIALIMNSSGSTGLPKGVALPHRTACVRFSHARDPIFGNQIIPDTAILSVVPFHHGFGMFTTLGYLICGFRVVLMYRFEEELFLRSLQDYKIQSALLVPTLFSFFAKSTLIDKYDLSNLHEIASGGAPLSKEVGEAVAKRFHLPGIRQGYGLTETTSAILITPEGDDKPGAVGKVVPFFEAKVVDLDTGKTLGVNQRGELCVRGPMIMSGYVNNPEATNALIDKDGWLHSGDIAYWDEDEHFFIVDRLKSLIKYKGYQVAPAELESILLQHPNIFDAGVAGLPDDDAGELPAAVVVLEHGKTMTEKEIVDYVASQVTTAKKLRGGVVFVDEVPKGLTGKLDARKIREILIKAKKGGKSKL

O=c1cc(-c2ccccc2)oc2c(O)c(O)ccc12
inactive: [1] | [2] | [3] | [4] | [5] | [6] | [10] | [11]
active: [7] 4.18 µM | [8] 9.35 µM | [9] 13.1 µM

O=C(O)c1cc(O)c(O)c(O)c1
not listed: [9]
inactive: all other assays above
